Assay outcomes (PubChem)
S1P3 antag-1 – antagonists of human S1P3 receptor | Q99500 | CHO S1P3 NFAT-BLA reporter, FRET fluorescence, antagonist mode | inhibition, % at 4.98 µM | actives 0.27% (n = 170,000);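 active means inhibition above the plate cutoff, the mean inhibition of test wells on that plate plus 3 SD, cut at about 28% in these data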;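 further: cells challenged with S1P at its EC80 of 0.8 µM; blue over green emission ratio from cleaved BLA substrate after 4 h stimulation; 0% = S1P-stimulated wells and 100% = unstimulated DMSO-only wells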
Target sequence (Q99500 whole entry, looked up): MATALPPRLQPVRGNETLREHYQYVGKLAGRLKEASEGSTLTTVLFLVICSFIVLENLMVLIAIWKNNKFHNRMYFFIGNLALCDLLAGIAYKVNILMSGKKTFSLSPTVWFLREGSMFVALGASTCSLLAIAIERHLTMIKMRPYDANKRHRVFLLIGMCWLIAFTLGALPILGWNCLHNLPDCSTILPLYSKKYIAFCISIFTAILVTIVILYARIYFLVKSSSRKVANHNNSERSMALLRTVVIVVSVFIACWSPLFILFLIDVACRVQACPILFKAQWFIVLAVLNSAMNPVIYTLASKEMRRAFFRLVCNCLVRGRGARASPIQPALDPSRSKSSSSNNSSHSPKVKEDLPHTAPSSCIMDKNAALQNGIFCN
S1P4 agonist – human S1P4 receptor agonism; actives 0.35% (n = 220,000); S1P4-expressing cell line, agonist reporter assay; activation, % at 4.98 µM; AID 1509; in the data active means activation above about 11%;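 further: 0% = DMSO vehicle and 100% = reference agonist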
EP2 antag – EP2 receptor (human) inhibition | P43116 | C6 glioma cells expressing human EP2, cAMP TR-FRET; cells stimulated with saturating PGE2 | inhibition, % at 25 µM | actives 0.52% (n = 260,000);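 active means percent inhibition above 40 after rounding to a whole number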;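 further: rat C6 glioma host cells with rolipram phosphodiesterase inhibitor present; the protocol text gives 20 µM as final concentration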
S1P4 antag – blocks the human S1P4 receptor | S1P4-expressing cells, antagonist mode, reporter read-out | actives 0.26% (n = 220,000) | inhibition, % at 4.98 µM | O95977; in the data active means inhibition above about 29%;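 further: 0% = wells stimulated with agonist and 100% = vehicle wells without agonist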
EP2 mod – modulators of human EP2 prostaglandin E2 receptor; AID 940; P43116; EP2-expressing cells, cAMP HTRF FRET, PGE2 co-stimulation; induction, % at 25 µM; actives 0.83% (n = 260,000);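 active means compounds whose cAMP rise, as percent of the full-agonist control response, exceeds 60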;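 further: rat C6 glioma line stably carrying human EP2 under a CMV promoter; the protocol text gives 20 µM as final concentration; 100% = response of wells given 1 µM PGE2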
Pf gamet viab – kills late stage P. falciparum gametocytes. inhibition, % at 10.9 µM. AID 743093. actives 0.065% (n = 150,000). P. falciparum stage V gametocytes, ATP luminescence, 24 h;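 active means inhibition above the mean plus 3 SD of compounds within the control limits, set per campaign, cut at about 38% in these data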;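 further: 0% = DMSO wells and 100% = medium only without gametocytes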
S1P3 antag-2 – confirmation of human S1P3 receptor antagonists | inhibition, % at 4.98 µM | AID 1429 | actives 30% (n = 240) | shares compounds with S1P3 antag-1 | CHO S1P3 NFAT-BLA reporter, FRET, antagonist mode;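 active means inhibition above the hit threshold that was computed for the earlier primary screen, cut at about 30% in these data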;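 further: 0% = S1P-stimulated wells and 100% = unstimulated DMSO-only wells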
Active calls of the source: *; x = not tested or not shown. A selection: hits, their analogues and other compounds. The true share with any hit is near 1.9%.

SMILES	S1P3 antag-1	S1P4 agonist	EP2 antag	S1P4 antag	EP2 mod	Pf gamet viab	others
COc1cc(NS(=O)(=O)c2ccc(NC(=S)NC(=O)CC(C)C)cc2)nc(OC)n1	x	-1	10	6	-54	x
C(=N\NC1=Nc2cccc3cccc1c23)/c1ccccn1	29*	1	9	-4	-59	11	S1P3 antag-2=19
O=C(N/N=C/c1ccc(O)cc1)c1cc(C23CC4CC(CC(C4)C2)C3)[nH]n1	31*	0	18	12	-22	-2	S1P3 antag-2=35*
CC(C)(C)n1nnnc1C(c1cccnc1)N(CCc1ccccc1)Cc1cccs1 (stereo not drawn)	x	x	8	x	63*	x
COc1ccc(NC(=S)NNC(=O)C2CC2c2ccc(C)cc2)cc1 (stereo not drawn)	33*	-2	12	-11	-38	-2	S1P3 antag-2=-16
CC(C)C(=O)NC(=S)Nc1ccc(S(=O)(=O)Nc2nccs2)cc1	28*	-1	2	-26	-16	6	S1P3 antag-2=-20
CN(Cc1ccccc1)CC(O)COc1ccc(CNCCc2cccnc2)cc1 (stereo not drawn)	31*	-1	3	-8	-2	20	S1P3 antag-2=-14
CCOC(=O)C(C)Oc1cccc2c(=O)n(CC(=O)NCc3ccc(F)cc3)ccc12 (stereo not drawn)	35*	2	5	-6	-7	-11	S1P3 antag-2=8
CC(=O)CCC(=O)OCC(=O)Nc1ccc(SC(F)F)cc1	43*	-3	6	20	-25	-12	S1P3 antag-2=-10
O=C(c1ccco1)N1CCN(S(=O)(=O)/C=C/c2ccccc2)CC1	30*	1	12	-22	-20	-17	S1P3 antag-2=-18
C[C@@H]1CC2C3CCC4=CC(=O)C=C[C@]4(C)[C@@]3(F)[C@@H](O)C[C@]2(C)[C@@]1(O)C(=O)COP(=O)(O)O (stereo partly drawn)	x	x	19	x	25	x
Cc1nc2ccc(NC(=O)c3cc(S(=O)(=O)N(C)c4ccccc4)ccc3Cl)cc2s1	30*	4	11	-7	-9	17	S1P3 antag-2=10
CCCOc1ccc(/C=N\NC(=O)CCc2n[nH]c(=O)[nH]c2=O)cc1OC	29*	-2	7	-9	-14	-3	S1P3 antag-2=-12
O=C(c1cnc2ccc3ccccc3c2c1)c1cc(F)ccc1O	32*	1	6	-7	-22	9	S1P3 antag-2=-3
Cc1cc(C)nc(Nc2ccc(N3CCOCC3)cc2)n1	-14	2	21	-2	2	-12
CC1=[N+](C)c2c(ccc3cccnc23)C1(C)C	29*	0	15	-39	11	-18	S1P3 antag-2=15
O=C1c2cccc3c(N4CCCCC4)ccc(c23)C(=O)N1c1cccc(O)c1	51*	1	6	19	59	13	S1P3 antag-2=45*
CC(C)OC(=O)/C(=C\c1cccc2ccccc12)NC(=O)c1ccccc1	37*	1	10	12	30	-9	S1P3 antag-2=24
Cc1cccc(OCc2nnc(SCC(=O)O)o2)c1	x	x	8	x	-11	x
COc1cc(NS(=O)(=O)c2ccc(NC(=S)NC(=O)c3sc4ccccc4c3Cl)cc2)ncn1	-9	-1	52*	-6	-9	x
Cc1nn(CC(=O)NC2(c3ccccc3)CCCC2)c(=O)c2cc3ccsc3n12	x	x	1	x	-5	x
Cc1ccc2[nH]c(=O)c(C(c3nnnn3C3CCCC3)N3CCN(c4ccc(F)cc4)CC3)cc2c1 (stereo not drawn)	x	x	8	x	18	x
CCOCCCNC(=O)Cn1ncc2cccn2c1=O	x	x	9	x	5	x
COc1cc2cc(CN(CCO)S(=O)(=O)c3ccc(Cl)cc3)c(=O)[nH]c2cc1OC	x	x	7	x	-6	x
COc1ccc(NC(=O)CSc2nc3c(c(C(F)(F)F)n2)CCc2ccccc2-3)cc1OC	x	x	7	x	-72	x
SMILES	S1P3 antag-1	S1P4 agonist	EP2 antag	S1P4 antag	EP2 mod	Pf gamet viab	others
OC(CN1CCOCC1)c1ccc(F)cc1 (stereo not drawn)	37*	0	-1	-3	14	6	S1P3 antag-2=-10
CC(=O)Nc1cccc(-c2csc(Nc3ccc(O)cc3)n2)c1	x	x	19	x	-95	x
Cc1ccc2cc(CN(Cc3nnnn3C3CCCC3)C3CCCCC3)c(=O)[nH]c2c1	x	x	9	x	1	x
O=C(N/N=C\C=C\c1ccco1)C1COc2ccccc2O1 (stereo not drawn)	28*	-1	10	-4	-40	15	S1P3 antag-2=-9
CN(Cc1cc(=O)[nH]c2ccccc12)S(=O)(=O)c1ccc2c(c1)CCC(=O)N2	x	x	24	x	33	x
CC(CC(=O)N1CCN(c2ccc(C(F)(F)F)cn2)CC1)n1ccnc1 (stereo not drawn)	36*	-1	7	-7	-4	-2	S1P3 antag-2=-15
CC1CCc2c(sc3ncnc(SCC(=O)Nc4ccc(N(C)C)cc4)c23)C1 (stereo not drawn)	x	x	13	x	-2	x
CCOc1nc(-c2ccc(Cl)cc2)nc2ccccc12	39*	1	8	-21	51	-18	S1P3 antag-2=-4
CS(=O)(=O)N1CCN(c2ccc(NC(=O)c3ccc([N+](=O)[O-])o3)cc2)CC1	9	-3	15	28	-48	9
Cc1ccc(NC(=O)N2CCN(c3ncccc3C(F)(F)F)CC2)cc1	7	1	12	15	-25	9
O=C(N/N=C/c1ccc(O)cc1)Nc1cccc2nsnc12	31*	-1	5	-14	-26	-26	S1P3 antag-2=4
COC(=O)C(C)(C)ONC(=O)Nc1ccccc1Cl	39*	2	1	-1	12	-8	S1P3 antag-2=-8
O=C(CSc1nc2ccccc2s1)c1sc2sc3ccccc3[n+]2c1O	x	x	66*	x	-4	x
C=CC[n+]1ccc(/C=C2\C=Cc3cc(C)ccc3N2CC)c2ccccc21	30*	-2	8	-8	-57	x	S1P3 antag-2=39*
CCOC(=O)N/N=C/c1ccccc1F	x	-3	x	-2	-3	x
O=C(OC(C(=O)Nc1cccc(C(F)(F)F)c1)c1ccccc1)C1CCCCC1 (stereo not drawn)	37*	-1	1	4	-11	x	S1P3 antag-2=30*
Fc1ccc(-c2n[nH]c(=S)c3ccccc23)cc1	65*	1	5	0	19	-6	S1P3 antag-2=-14
COc1cccc(CC(=O)N2CCC(n3nc(-c4ccoc4C)oc3=O)CC2)c1	x	x	8	x	-21	x
COc1ccccc1-c1nnc(NC(=O)C(C)Sc2nncn2C)s1 (stereo not drawn)	0	2	3	8	-2	-14
CN(C)c1ccc(NC(=O)CSc2nc(N)c(C(=O)Nc3ccc(N(C)C)cc3)s2)cc1	x	2	41*	-28	-43	x
C=CCOc1ccc(CNc2n[nH]c3nc(C)cc(C(F)(F)F)c23)cc1	x	x	7	x	-79	x
O=S1(=O)CS(=O)(=O)CS(=O)(=O)C1	x	x	10	x	-6	x
Cc1ccc(NC(=O)c2sc(=S)n(-c3cc(C)ccc3F)c2N)cc1	30*	-3	6	-8	-50	27	S1P3 antag-2=6
CCOc1cc(-c2nn3cnnc3s2)cc(OCC)c1OCC	6	2	7	-14	61*	x
COC(=O)c1n[nH]nc1-c1ccccc1	11	1	5	-21	18	-34
Cc1nc(C(C)NC(=O)CCc2nnc(-c3ccsc3)o2)cs1 (stereo not drawn)	38*	1	4	0	15	8	S1P3 antag-2=-8
CC1CCCCN1CC(=O)Nc1ccccc1Sc1ccccc1 (stereo not drawn)	-1	1	12	-3	62*	-25
CCCN1C(=O)/C(=C2/C=Cc3ccccc3N2CC)SC1=S	11	1	6	-11	24	4
Cc1nnc(SCC2=C(C(=O)O)N3C(=O)C(N)C3SC2)s1 (stereo not drawn)	x	x	15	x	23	x
CCOc1ccc(CN2CC3CCCC(C2)C3(O)c2ccc(OC)cc2)cc1OC (stereo not drawn)	x	x	3	x	-106	x
